Laboratory results reported in PubChem BioAssay (NCATS).
Inconclusive results are not listed. Active and inactive are the calls of the source. Calls come from the whole dose curve; as a rule, active = well fitted curve in the direction sought with a large enough effect; inconclusive = small, poorly fitted or top-dose-only effect, or another doubt; inactive = no such curve, though single readings can be large; an effect the other way counts as inactive or inconclusive.

Columns and labels:
[1] = test system: MCC-26; assay: qHTS assay to identify novel small-molecules to repurpose for Merkel cell carcinoma treatment (AID 1296009); conditions: MCC and control cell lines, CellTiter-Glo viability, 72 h; series mostly up to 46 µM; note: nearly all actives have a fitted effect of over 60% in size
Procedure, shortened: (§1)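 Cells were treated for 72 hr at 37 degree celsius with compounds in 8- or 11-point dose response. Viability was read by CellTiter-Glo luminescence, normalized to no-cell (cytotoxicity) and DMSO controls.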

[2] = test system: MKL-1; assay: as above; conditions: MCC and control cell lines, CellTiter-Glo viability, 72 h; series mostly up to 46 µM
Procedure, shortened: as §1

[3] = test system: MKL-2; assay: as above; conditions: MCC and control cell lines, CellTiter-Glo viability, 72 h; series mostly up to 46 µM
Procedure, shortened: as §1

[4] = test system: NIH3T3; assay: as above; conditions: MCC and control cell lines, CellTiter-Glo viability, 72 h; series mostly up to 44.8 µM
Procedure, shortened: as §1

[5] = test system: UISO; assay: as above; conditions: MCC and control cell lines, CellTiter-Glo viability, 72 h; series mostly up to 46 µM
Procedure, shortened: as §1

[6] = test system: WaGa; assay: as above; conditions: MCC and control cell lines, CellTiter-Glo viability, 72 h; series mostly up to 46 µM
Procedure, shortened: as §1

[7] = test system: C33A; assay: Primary qHTS to identify gynecologic anti-cancer compounds using libraries of approved drugs and bioactive compounds (AID 1345084); conditions: Gynecologic cancer cell panel viability, ATPlite luminescence, 48 h; series mostly up to 57.5 µM; note: nearly all actives have a fitted effect of over 55% in size
Procedure, shortened: (§2)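 Five-concentration response, 48 h; readout is ATP-driven luciferase luminescence.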

[8] = test system: CAOV3; assay: as above; conditions: Gynecologic cancer cell panel viability, ATPlite luminescence, 48 h; series mostly up to 57.5 µM
Procedure, shortened: as §2

[9] = test system: CASKI; assay: as above; conditions: Gynecologic cancer cell panel viability, ATPlite luminescence, 48 h; series mostly up to 57.5 µM
Procedure, shortened: as §2

[10] = test system: Es-2; assay: as above; conditions: Gynecologic cancer cell panel viability, ATPlite luminescence, 48 h; series mostly up to 57.5 µM
Procedure, shortened: as §2

Measured: Potency

CN(C)CCOc1ccc(C(=C(CCCl)c2ccccc2)c2ccccc2)cc1
inactive: [1] | [2] | [3] | [4] | [5] | [6]

C[C@@H](N)c1ccc(C(=O)Nc2ccnc3[nH]ccc23)cc1
inactive: [1] | [2] | [3]

COc1ccc(CCN(C)CCCOc2ccc(S(=O)(=O)c3[nH]c4ccccc4c3C(C)C)cc2)cc1OC
inactive: [1]

COc1ccc(-c2cc(=O)c3c(O)cc(O[C@@H]4O[C@H](CO[C@@H]5O[C@@H](C)[C@H](O)[C@@H](O)[C@@H]5O)[C@@H](O)[C@H](O)[C@@H]4O)cc3o2)cc1O
inactive: [1] | [2] | [3] | [4] | [5] | [6]

COC(=O)N1CCN(Cc2cccc(NC(=O)Nc3ccc(C)nc3)c2F)CC1
inactive: [1] | [2] | [3] | [4] | [5] | [6] | [7] | [8] | [9] | [10]

Cc1cc2c(cc1C1(c3ccc(C(=O)O)cn3)CC1)C(C)(C)CCC2(C)C
inactive: [1] | [2] | [3] | [4] | [5] | [6] | [7] | [8]

Clc1ccc(COC(Cn2ccnc2)c2ccc(Cl)cc2Cl)c(Cl)c1 (centres undefined)
inactive: [1] | [2] | [3]

CCCCC(C)(C)[C@H](O)C=C[C@H]1[C@H](O)CC(=O)[C@H]1CC=CCCCC(=O)O
inactive: [1]

CCC[C@@H](NC(=O)[C@@H]1[C@H]2CCC[C@@H]2CN1C(=O)[C@@H](NC(=O)[C@@H](NC(=O)c1cnccn1)C1CCCCC1)C(C)(C)C)C(=O)C(=O)NC1CC1
inactive: [1] | [2] | [3] | [4] | [5] | [6]
